Assay outcomes (PubChem)
An excerpt weighted towards active compounds, which were near 11% of everything screened.
ALDH1A1 inh = ALDH1A1 (human) enzyme inhibition. Potency, µM (titrated, usually from 75.3 µM), for inactives: top-dose activity, negative = inhibition, most hits filed as inhibitors. Purified ALDH1A1, NADH fluorescence, propionaldehyde substrate. 7.3% of 220,000 active;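 further: potency means the concentration at half of the fitted maximal effect; plate controls were no enzyme wells and a reference inhibitor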
PNC assembly inh = perinucleolar compartment assembly inhibition; activity change (PNC), negative = inhibition, % at 10 µM; 3.1% of 140,000 active; PC3M PTB-GFP, PNC prevalence imaging, 16 h; active compounds read low;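 active means readout at or below -70, meaning at least 70% loss of cells showing the perinucleolar compartment, a nuclear body marking cancer cells; inconclusive means readout between -30 and a set limit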;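 further: plate controls were DMSO wells for no effect and camptothecin positive control wells for full effect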
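Read-out is percentage of cells bearing a perinucleolar compartment, from automated 20x imaging of fixed, Hoechst-stained PC3M PTB-GFP cells. Cells were seeded 4 h, then exposed 16 h to compound (23 nl of library stock) in duplicate plates.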
HPGD block = blocks human HPGD enzyme activity; P15428; purified HPGD, NADH fluorescence kinetic, PGE2 substrate; Potency, µM, without a hit: top-dose activity change, negative = inhibition, usual class: inhibitors; 4.3% of 150,000 active; AID 894; further: potency means the concentration at half of the fitted maximal effect
Target sequence (P15428 whole entry, looked up): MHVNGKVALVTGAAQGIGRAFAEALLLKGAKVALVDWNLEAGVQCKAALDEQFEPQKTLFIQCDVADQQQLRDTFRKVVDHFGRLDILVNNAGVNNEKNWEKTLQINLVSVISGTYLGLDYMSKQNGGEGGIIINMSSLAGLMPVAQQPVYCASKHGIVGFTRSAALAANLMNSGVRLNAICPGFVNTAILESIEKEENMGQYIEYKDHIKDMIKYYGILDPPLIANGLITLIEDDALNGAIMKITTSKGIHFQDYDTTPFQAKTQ
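20 nM HPGD preincubated 15 min at room temperature with compound in 50 mM Tris-HCl pH 8, 0.01% Tween 20. Started with 1 mM NAD+ and 30 uM prostaglandin E2; NADH fluorescence (360/450 nm) read 5 times over 30-s intervals, last minus first.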
* hit, by the source's call; ? = inconclusive; · = no result given; [ ] = remark or other dose. Unless noted, the call rests on the fitted dose curve; in most records, active means well fitted inhibition curve with a large enough effect (not every such curve was filed as active); inconclusive means small, poorly fitted or top-dose-only effect, or another doubt; inactive means no such curve, though single readings can be large or run the other way. Unless noted, on the % scale 0 is the no-effect control and ±100 the full control effect.

SMILES	ALDH1A1 inh	PNC assembly inh	HPGD block
CC(=O)c1cn(CC(=O)Nc2ccc(C)cc2)c2ccccc12	-3%	43	0%
NS(=O)(=O)c1ccc2nc(NC(=O)c3ccncc3)sc2c1	-1%	·	·
Nc1nc(-c2nonc2N)no1	-5%	·	·
CCCc1c(C(=O)Nc2ccc(N3CCOCC3)cc2)cnn1-c1ccccc1	3.2µM*	·	·
Nc1nnc(SCC(=O)c2ccc([N+](=O)[O-])cc2)s1	2.8µM*	·	·
CCCc1cc(=O)[nH]c(SCC(=O)NN(c2ccccc2)c2ccccc2)n1	-12%	·	·
COC(=O)c1cc(OC)c(OC)cc1NC(=O)C(C)c1ccc([N+](=O)[O-])cc1 (configuration not stated)	-5%	-13	-4%
COc1ccc(NS(=O)(=O)c2ccc(S(=O)(=O)N3CCCC3)cc2)cc1	1µM*	19	-4%
Cn1nc(C(C)(C)C)cc1C(=O)O	5%	·	·
COc1cc(OC)cc(C(=O)Nc2cccnc2)c1	-2%	·	·
COCCn1c(SCC(=O)c2c(-c3ccccc3)n(C)c3ccccc23)nnc1-c1ccncc1	20µM*	-3	-9%
O=C(CNc1ccc2ccccc2c1)N/N=C/C=C/c1cccc([N+](=O)[O-])c1	-3%	?	-23%
COC(=O)C1(NC(=O)NC2CCCCC2)CCCCC1	11%	·	·
COCCNC(=O)Cc1cn(C)c2ccccc12	5%	55	-5%
CCCCOc1ccc(C(=O)O)cc1	5%	38	-17%
COc1cc2c(cc1OC)C1C(=O)c3c(O)cc4c(c3OC1CO2)C=CC(C)(C)O4 (configuration not stated)	?	·	-20%
O=C(COc1ccc([N+](=O)[O-])cc1)NN=C1CCCC1	-6%	12	-5%
CC1CN=C(N(C(=O)Nc2ccccc2)c2ccc(S(=O)(=O)N3CCOCC3)cc2)S1 (configuration not stated)	11%	27	20µM*
COc1cc(/C=N/n2cnnc2)ccc1OS(=O)(=O)c1ccccc1[N+](=O)[O-]	-12%	?	-20%
Cc1oc(-c2cc(F)ccc2F)nc1CN1CCN(C)C(=O)[C@@H]1C	9%	·	·
O=S(=O)(c1ccc(NC(=S)NC2CCCC2)cc1)N1CCCC1	14µM*	·	·
CN(C)C(=O)c1ccc2c(c1)n(C)c(=O)n2C	-2%	260	-12%
CC(=O)c1ccc(Nc2ccc(-c3ccccc3C)nn2)cc1	7.1µM*	·	·
CC1(C)C(=O)C2(CCCC2)C(=O)OC1c1ccco1 (configuration not stated)	22µM*	22	-12%
Cc1csc(NC(=O)C2CCN(S(=O)(=O)c3ccc4c(c3)oc(=O)n4C)CC2)n1	0%	-6	-18%
SMILES	ALDH1A1 inh	PNC assembly inh	HPGD block
O=C(CCNS(=O)(=O)c1ccc(Br)cc1)NC1CCCCC1	-3%	·	·
CC(C)(C)NC(=S)NNC(=O)c1ccccc1Cl	?	-13	-13%
CC(=O)c1cccc(S(=O)(=O)NCC2CCCCC2)c1	?	?	-5%
CCOC(=O)N/N=C1/C[C@@H](O)[C@@H](O)[C@@H]2[C@@H]3C(=O)N(C4CCCCC4)C(=O)[C@H]3CC[C@H]12	-5%[13.5 µM]	·	·
FC(F)(F)c1cccc(NC(=S)NNC(=S)NCc2ccccc2)c1	0.56µM*	-2	?
C/C(CCN1CCCCc2nc(C)c(C)cc21)=N\O[C@@H](C)CN1CCCc2nc(C)c(C)cc21	5%[13.5 µM]	·	·
CC1(C(=O)CSc2ncn[nH]2)CCC(=O)O1 (configuration not stated)	?	-4	-7%
O=C/C(=C\Nc1ccc(S(=O)(=O)CCO)cc1)c1nc2cc(Cl)ccc2o1	-10%	·	·
O=[N+]([O-])c1ccccc1NCCNc1ncc(C(F)(F)F)cc1Cl	8%	-3	-16%
O=C(Nc1nccs1)C12CC3CC(C1)CC(C(=O)Nc1nccs1)(C3)C2	-17%	-88*	-13%
O=C(N/N=C/c1cccc([N+](=O)[O-])c1)c1ccc(Br)cc1	2%	·	·
CSc1ccccc1C(=O)Nc1nccs1	?	-25	16µM*
CNC(=O)C1(C)C=CCN1C(=O)c1ccccc1 (configuration not stated)	6%	27	-14%
CC(=O)c1ccc(NC(=O)CN2C(=O)CCC2=O)cc1	5%	·	·
COc1ccc(OC2C=CC(c3ccccc3)OC2CO)c(C(C)=O)c1 (configuration not stated)	-3%[13.5 µM]	·	·
CCN(CC)C(=O)CSc1nc(C)cc(-c2cccs2)c1C#N	13µM*	?	-28%
O=C(CN1CCCCCC1)Nc1cccc([N+](=O)[O-])c1	11%	·	·
Cc1noc(C)c1-c1nnc(-c2ccc(C(F)(F)F)cc2)o1	5%	·	·
OCCN1CC(O)C(O)C(O)C1CO (configuration not stated)	6%	·	-11%
c1ccc2c(c1)CCCN2Cc1nnnn1C1CCCC1	-5%	-24	1%
NC(=O)c1ccc[n+](CC(=O)OCCC23CC4CC(CC(C4)C2)C3)c1	25µM*	4	-7%
Cc1ccc2cc(CCNC(=O)c3ccc(Br)o3)c(=O)[nH]c2c1	?	37	28µM*
CCOc1ccc(OCCN2CCCCC2)cc1	-6%	-88*	0%
COC(=O)Cn1c(=NC(=O)c2ccc(OC)c(OC)c2)sc2cc(OC)ccc21	?	19	?
Cc1ccc(-n2c(SCC(=O)NCc3ccco3)nnc2-c2cccnc2)cc1	?	2	-17%
SMILES	ALDH1A1 inh	PNC assembly inh	HPGD block
Cc1ccc(O)c(NC(=O)CCC2CCCCC2)c1	5%	?	-19%
CNC(=O)C1CC(=O)N(CCCc2ccccc2)C(=Nc2ccccc2)S1 (configuration not stated)	?	?	0%
Cc1ccc(NC(=O)CNC2CCS(=O)(=O)C2)cc1C (configuration not stated)	16µM*	·	·
COC(=O)c1sc(N2C(=O)C(O)=C(C(=O)c3ccc(C)o3)C2c2ccc(F)cc2)nc1C (configuration not stated)	?	17	8.9µM*
CCOC(=O)c1cc(-c2ccc(N)cc2)sc1N	28µM*	38	-8%
Cc1ccc(C)c2c(SC(C)C(=O)NCc3ccco3)nc(-c3ccccc3)nc12 (configuration not stated)	-1%	-100*	-22%
CC12CN3CC(C)(CN(C1)C31C(=O)N(Cc3ccccc3)c3ccccc31)C2=O (configuration not stated)	7.9µM*	?	4%
CC(C(=O)OCC(=O)Nc1cccc(S(=O)(=O)N2CCOCC2)c1)N1C(=O)c2ccccc2C1=O (configuration not stated)	25µM*	·	·
Cn1nc(-c2ccc(Cl)cc2)c2cc(C(=O)NC3CC3)sc21	?	-86*	-16%
Cc1cccc(OCC(=O)N/N=C\c2cccn2C)c1C	-15%	·	·
Cc1cccc(NC(=O)c2ccc(COc3ccc4ccccc4c3)o2)n1	-8%	·	·
C=CCn1c(=N)n(CC(=O)c2ccc(Br)s2)c2ccccc21	5%	-2	-3%
COc1ccc(N(CC(=O)NCCSCc2c(F)cccc2Cl)S(C)(=O)=O)cc1OC	-5%	-11	-5%
